# ± gives the standard deviation.
# What was measured:
# Conditions in all cases: modulator concentration 10 µM
# [1] = test system: RAW-Dual (murine macrophage reporter line); assay: NF-kB reporter (SEAP) activity fold change vs agonist alone; higher = enhanced NF-kB activity
# Method in brief: (§1)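 RAW-Dual murine macrophage reporter cells were seeded at 50 000 per well in 384-well plates and pre-incubated 1 hour at 37 °C with compound pin-transferred to 10 μM final. After 1 hour, a PRR agonist was added and cells incubated overnight. Supernatant NF-κB (SEAP, QUANTI-Blue, 620 nm absorbance) and IRF (Lucia luciferase, QUANTI-Luc, luminescence) signals were divided by the mean agonist-only control on the same plate to give fold change. Two replicate plates were averaged, with errors by propagation.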
# [2] = test system: RAW-Dual (murine macrophage reporter line); assay: IRF reporter (Lucia luciferase) activity fold change vs agonist alone; higher = enhanced IRF activity
# Method in brief: as §1
# [3] = test system: RAW-Dual (murine macrophage reporter line); assay: viability score (confluency relative to resting cells, overnight) (fraction); higher = more viable, active = viable (0.7 or more)
# Method in brief: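 Overnight exposure to 10 μM final compound was carried out on RAW-Dual macrophages in 384-well plates. IncuCyte software generated two confluency masks over all wells imaged with IncuCyte. The viability score gives confluency in relation to resting cells. A compound met the cutoff if each mask exceeded 70% of resting cells.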
# [4] = agonist: CpG ODN 1826 0.5 ug/mL
Compound,"NF-kB reporter [1, 4]",NF-kB reporter ([1]; agonist: LPS 0.1 ug/mL),NF-kB reporter ([1]; agonist: MPLA […]),IRF reporter ([2]; agonist: 3'3'-cGAMP 10 ug/mL),IRF reporter ([2]; agonist: LPS 0.1 ug/mL),IRF reporter ([2]; agonist: MPLA […]),viability score [3]
O=c1cc(-c2ccc(O)cc2)oc2cc(OC3OC(CO)C(O)C(O)C3O)cc(O)c12 (configuration not stated),1.14 ± 0.11,1.06 ± 0.072,1.05 ± 0.022,0.911 ± 0.094,0.966 ± 0.05,1.01 ± 0.086,0.998 (active)
COC12C(COC(N)=O)C3=C(C(=O)C(C)=C(N)C3=O)N1CC1NC12 (configuration not stated),1.35 ± 0.12,0.967 ± 0.083,1.18 ± 0.13,1.09 ± 0.075,1.32 ± 0.18,1.41 ± 0.28,0.969 (active)
Fc1ccc(Nc2nc(NN=Cc3ccccc3F)nc(N3CCCCC3)n2)cc1,1.41 ± 0.13,0.987 ± 0.12,1.02 ± 0.096,1.16 ± 0.081,1.26 ± 0.18,1.74 ± 0.28,1.01 (active)
Nc1ncnc2c1ncn2C1CC(O)C(CO)O1 (configuration not stated),0.992 ± 0.08,0.875 ± 0.065,1.12 ± 0.11,1.12 ± 0.039,1.29 ± 0.18,1.35 ± 0.26,1.05 (active)
CC(C)c1ccccc1NS(=O)(=O)c1ccccc1,0.866 ± 0.072,0.766 ± 0.039,1.05 ± 0.11,1.08 ± 0.066,1.4 ± 0.089,1.53 ± 0.16,0.857 (active)
CC(C)OCc1ccc(C(=O)Nc2nnc(C(C)C)s2)o1,0.988 ± 0.1,1 ± 0.079,0.961 ± 0.15,0.986 ± 0.051,1.11 ± 0.068,1.05 ± 0.08,1.01 (active)
COC(=O)CSc1nc(O)c2c(C)c(C)sc2n1,0.808 ± 0.077,0.829 ± 0.04,1.03 ± 0.1,0.984 ± 0.046,1.49 ± 0.093,1.55 ± 0.19,1.01 (active)
CC(C)c1ccccc1NC(=O)C1COCC(=O)N1Cc1ccccc1 (configuration not stated),0.983 ± 0.063,0.996 ± 0.15,1.08 ± 0.058,0.985 ± 0.074,1.15 ± 0.26,1.29 ± 0.51,0.979 (active)
CC(C)CC(C(=O)Nc1ccc(Cl)cc1)N1C(=O)c2ccccc2C1=O (configuration not stated),1.01 ± 0.17,0.982 ± 0.085,0.938 ± 0.089,0.988 ± 0.053,1.15 ± 0.21,1.21 ± 0.2,0.6 (inactive)
COC(=O)CNC(c1ccccc1)c1cc(Br)ccc1NC(=O)c1ccccc1 (configuration not stated),1.06 ± 0.18,1.03 ± 0.12,1.33 ± 0.21,1.06 ± 0.035,1.16 ± 0.13,1.63 ± 0.19,1.01 (active)
CC(C)(C)NCC(=O)Nc1ccc(S(N)(=O)=O)cc1,0.762 ± 0.061,0.821 ± 0.064,1.06 ± 0.091,1.02 ± 0.049,1.52 ± 0.098,1.7 ± 0.2,0.997 (active)
COc1ccc(C2=NN(C(=O)c3ccc(Br)cc3)C(c3nc4ccccc4[nH]3)C2)cc1 (configuration not stated),0.994 ± 0.087,1.1 ± 0.12,0.867 ± 0.07,0.92 ± 0.049,1.16 ± 0.092,1.1 ± 0.34,0.986 (active)
C(=C\c1ccccc1)/CN1CCN(C(c2ccccc2)c2ccccc2)CC1,1.14 ± 0.16,0.957 ± 0.37,0.989 ± 0.065,0.828 ± 0.028,1.23 ± 0.44,1.33 ± 0.1,0.979 (active)
COc1ccccc1-c1cc(-c2ccccc2)nc(SCC(N)=O)c1C#N,1.06 ± 0.17,0.918 ± 0.12,0.928 ± 0.073,0.596 ± 0.02,1.2 ± 0.18,1.41 ± 0.2,1 (active)
Cc1ccc(C(=O)NC(=S)Nc2nc(-c3cccc([N+](=O)[O-])c3)cs2)cc1C,1.02 ± 0.12,0.98 ± 0.16,0.977 ± 0.036,0.931 ± 0.17,1.08 ± 0.094,1.12 ± 0.13,1 (active)
COc1ccc2[nH]c(S(=O)Cc3ncc(C)c(OC)c3C)nc2c1 (configuration not stated),1.22 ± 0.23,1.01 ± 0.26,0.909 ± 0.065,0.83 ± 0.028,1.11 ± 0.27,0.934 ± 0.074,0.99 (active)
CN1CC(O)C2=C/C(=N/NC(N)=O)C(=O)C=C21 (configuration not stated),0.855 ± 0.048,1 ± 0.084,0.927 ± 0.065,0.99 ± 0.046,1.09 ± 0.18,1.24 ± 0.44,0.665 (inactive)
CCN(CC)Cc1ccc(Nc2ccnc3cc(Cl)ccc23)cc1O.Cl.Cl,0.998 ± 0.1,0.874 ± 0.065,0.908 ± 0.085,0.988 ± 0.055,1.09 ± 0.19,1.04 ± 0.16,1.04 (active)
CCc1cc(=O)oc2c(C)c(OCC(=O)c3ccc(OC)cc3)ccc12,0.804 ± 0.066,0.837 ± 0.039,1.06 ± 0.11,0.925 ± 0.062,1.45 ± 0.084,1.62 ± 0.14,1.01 (active)
C[C@H]1[C@@H](OC(=O)CCC(=O)O)O[C@@H]2O[C@]3(C)CC[C@H]4[C@H](C)CC[C@@H]1[C@@]24OO3,1.02 ± 0.071,1.12 ± 0.11,0.95 ± 0.043,0.934 ± 0.11,1.11 ± 0.14,1.06 ± 0.25,1 (active)
Cc1ccc(S(=O)(=O)N=C(Nc2ccc([N+](=O)[O-])cc2)c2ccccc2)cc1,1.06 ± 0.075,1.13 ± 0.074,0.928 ± 0.06,0.958 ± 0.032,1.39 ± 0.32,1.22 ± 0.16,1 (active)
COC(=O)COc1ccc2oc(=O)cc(-c3cc4cccc(OC)c4o3)c2c1,0.858 ± 0.065,1.06 ± 0.12,1.05 ± 0.025,0.928 ± 0.052,0.872 ± 0.084,1.04 ± 0.086,0.992 (active)
O=C(NCC(O)(c1ccccc1)C(F)(F)F)c1ccc(Br)o1 (configuration not stated),0.943 ± 0.054,0.86 ± 0.12,0.929 ± 0.036,0.858 ± 0.038,1.04 ± 0.065,1.05 ± 0.15,0.948 (active)
O=C(NCC#CCN1CCc2ccccc2C1)c1cccc(Br)c1,0.87 ± 0.043,1.12 ± 0.095,0.94 ± 0.057,1.01 ± 0.057,1.14 ± 0.069,1.26 ± 0.12,1.01 (active)
Cc1cc(C)c(S(=O)(=O)N2CCN(C(=O)N(C)C)CC2)c(C)c1,1.83 ± 0.4,1.21 ± 0.24,2.12 ± 0.63,0.505 ± 0.32,0.802 ± 0.48,0.738 ± 0.31,0.564 (inactive)
CC(C)(C)C1(O)CC(C(F)(F)F)=NN1C(=O)c1cccc([N+](=O)[O-])c1 (configuration not stated),0.62 ± 0.091,1.08 ± 0.062,0.873 ± 0.052,1.01 ± 0.025,1.48 ± 0.27,1.01 ± 0.22,0.974 (active)

# Reference: the supplement of paper PMC10646978
